In the supplement of paper PMC6089552:
About 300 (9.4%) of roughly 3,200 compounds showed activity. What follows is part of a selection rich in actives, with near analogues and random picks from the rest.

System: A673/TR/shEF
Test: cell viability (LOESS-normalised, relative to median of negative controls) (log2 ratio); higher = more viable cells (less compound effect), active = hit call of the paper (over 3 MAD below the median)
Settings: treatment time: 72 h
Method in brief: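 A673/TR/shEF Ewing sarcoma cells were plated at 1,500 per well in 384-well plates and cultured with or without doxycycline, added 24 h before compounds, to induce EWS-FLI1 shRNA knockdown. Library compounds at two or more concentrations, alongside DMSO controls, were applied for three days. Cell viability was measured by CellTiter-Glo luminescence on an Envision reader. Readings were LOESS-corrected per plate, divided by the median of negative controls and log2-transformed, and hits were wells lying at least three median absolute deviations from the median of all screened wells.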

[1] = 0.25 µM, library screen: screen1, EWS-FLI1 expression: high (no doxycycline)
[2] = 0.25 µM, library screen: screen1, EWS-FLI1 expression: low (doxycycline-induced shRNA knockdown)
[3] = 2.5 µM, library screen: screen1, EWS-FLI1 expression: high (no doxycycline)
[4] = 2.5 µM, library screen: screen1, EWS-FLI1 expression: low (doxycycline-induced shRNA knockdown)
[5] = 0.25 µM, library screen: screen2, EWS-FLI1 expression: high (no doxycycline)
[6] = 0.25 µM, library screen: screen2, EWS-FLI1 expression: low (doxycycline-induced shRNA knockdown)
[7] = 2.5 µM, library screen: screen2, EWS-FLI1 expression: high (no doxycycline)
[8] = 2.5 µM, library screen: screen2, EWS-FLI1 expression: low (doxycycline-induced shRNA knockdown)
[9] = 0.103 µM, library screen: screen3, EWS-FLI1 expression: high (no doxycycline)
[10] = 0.103 µM, library screen: screen3, EWS-FLI1 expression: low (doxycycline-induced shRNA knockdown)
[11] = 0.308 µM, library screen: screen3, EWS-FLI1 expression: high (no doxycycline)
[12] = 0.308 µM, library screen: screen3, EWS-FLI1 expression: low (doxycycline-induced shRNA knockdown)
[13] = 0.926 µM, library screen: screen3, EWS-FLI1 expression: high (no doxycycline)
[14] = 0.926 µM, library screen: screen3, EWS-FLI1 expression: low (doxycycline-induced shRNA knockdown)
[15] = 2.8 µM, library screen: screen3, EWS-FLI1 expression: high (no doxycycline)
[16] = 2.8 µM, library screen: screen3, EWS-FLI1 expression: low (doxycycline-induced shRNA knockdown)
[17] = 8.3 µM, library screen: screen3, EWS-FLI1 expression: high (no doxycycline)
[18] = 8.3 µM, library screen: screen3, EWS-FLI1 expression: low (doxycycline-induced shRNA knockdown)
[19] = 25 µM, library screen: screen3, EWS-FLI1 expression: high (no doxycycline)
[20] = 25 µM, library screen: screen3, EWS-FLI1 expression: low (doxycycline-induced shRNA knockdown)

Measured: cell viability (log2)

CC(=O)N[C@@H]1[C@@H](O)[C@H](O)[C@@H](CO)O[C@H]1O
inactive: [1] 0.0385 | [2] 0.0648 | [3] 0.0809 | [4] 0.0429

CC(C)CC1NC(=O)C(Cc2ccccc2)NC(=O)C(CCN)NC(=O)C(NC(=O)C(CCN)NC(=O)C(CCO)NC(=O)C(CCN)NC=O)CCNC(=O)C(CCO)NC(=O)C(CCN)NC(=O)C(CCN)NC1=O.COc1cc(Cc2cnc(N)nc2N)cc(OC)c1OC (stereo not given)
inactive: [1] 0.0686 | [2] 0.0873 | [3] 0.182 | [4] 0.054

Cc1ccccc1N1CCN(S(=O)(=O)C[C@]23CCC(CC2NC(=O)[C@@H](N)CCS(C)(=O)=O)C3(C)C)CC1 (stereo not given in full)
inactive: [5] 0.163 | [6] 0.172 | [7] 0.18 | [8] 0.0913

CC(C)=CCCC1(C)C=Cc2c(O)c3c(c(CC=C(C)C)c2O1)OC12C(=CCCC1C(C)(C)OC2(CC=C(C)C(=O)O)C(=O)O)C3=O (stereo not given)
inactive: [1] 0.0468 | [2] -0.0618 | [3] 0.121 | [4] 0.0265

CN(C)C(=O)/N=N/C(=O)N(C)C
inactive: [5] 0.0755 | [6] 0.0201 | [7] 0.21 | [8] 0.117

COc1ccc(Cl)cc1C(=O)NCCc1ccc(S(=O)(=O)NC(=O)NC2CCCCC2)cc1
inactive: [9] 0.115 | [10] 0.0621 | [1] 0.0607 | [2] 0.0399 | [5] 0.171 | [6] 0.0382 | [11] 0.175 | [12] 0.0954 | [13] 0.104 | [14] 0.103 | [3] 0.0749 | [4] 0.0806 | [7] 0.0699 | [8] 0.0189 | [15] 0.125 | [16] 0.0778 | [17] 0.113 | [18] 0.0685 | [19] 0.0907 | [20] 0.0579

CCC1=C(C)CN(C(=O)NCCc2ccc(S(=O)(=O)NC(=O)NC3CCC(C)CC3)cc2)C1=O (stereo not given)
active: [19] -0.481 | [20] -0.408
inactive: [9] 0.065 | [10] 0.0619 | [11] -0.018 | [12] 0.0454 | [13] -0.0554 | [14] -0.00949 | [15] 0.0264 | [16] -0.0201 | [17] -0.0146 | [18] -0.0784

Cc1cnc(C(=O)NCCc2ccc(S(=O)(=O)NC(=O)NC3CCCCC3)cc2)cn1
inactive: [9] 0.103 | [10] 0.0573 | [5] 0.139 | [6] -0.00978 | [11] 0.195 | [12] 0.0857 | [13] 0.143 | [14] 0.063 | [7] 0.155 | [8] 0.035 | [15] 0.0953 | [16] 0.0849 | [17] 0.13 | [18] 0.0833 | [19] 0.172 | [20] 0.135

CC1(C)[C@@H](O[C@@H]2O[C@H](C(=O)O)[C@@H](O)[C@H](O)[C@H]2O[C@@H]2O[C@H](C(=O)O)[C@@H](O)[C@H](O)[C@H]2O)CC[C@]2(C)[C@H]3C(=O)C=C4[C@@H]5C[C@@](C)(C(=O)O)CC[C@]5(C)CC[C@@]4(C)[C@]3(C)CC[C@@H]12
inactive: [1] 0.061 | [2] 0.0758 | [3] 0.126 | [4] 0.123

NC[C@@H]1O[C@H](O[C@@H]2[C@@H](CO)OC(O[C@H]3C(O[C@H]4O[C@H](CO)[C@@H](O)[C@H](O)[C@H]4N)[C@@H](N)C[C@@H](N)[C@@H]3O)[C@@H]2O)[C@H](N)[C@@H](O)[C@@H]1O (stereo not given in full)
inactive: [1] 0.0774 | [2] 0.116 | [5] 0.171 | [6] 0.0601 | [3] 0.0937 | [4] 0.0802 | [7] 0.19 | [8] 0.0499

COc1ccc(OC)c(CN2CCN(Cc3ccc(F)cc3)CC2)c1
inactive: [1] 0.102 | [2] 0.0528 | [3] 0.106 | [4] -0.00941

CN1CCN(CCOc2cc(OC3CCOCC3)c3c(Nc4c(Cl)ccc5c4OCO5)ncnc3c2)CC1
active: [17] -0.339 | [18] -0.15 | [19] -0.476 | [20] -0.808
inactive: [9] 0.0216 | [10] 0.122 | [11] -0.0387 | [12] 0.0239 | [13] -0.075 | [14] 0.0267 | [15] -0.153 | [16] -0.0864

C[C@@H]1O[C@H](OC[C@H]2O[C@@H](Oc3c(-c4ccc(O)c(O)c4)oc4cc(O)cc(O)c4c3=O)[C@H](O)[C@@H](O)[C@@H]2O)[C@H](O)[C@H](O)[C@H]1O
inactive: [1] -0.0111 | [2] 0.0513 | [3] 0.125 | [4] 0.094

C[C@H](CCC(=O)O)[C@H]1CC[C@H]2[C@@H]3C(O)CC4=CC(=O)CC[C@]4(C)[C@H]3CC[C@]12C (stereo not given in full)
inactive: [1] 0.0418 | [2] -0.00533 | [3] 0.162 | [4] -0.0526

C[n+]1c2cc(N)ccc2cc2ccc(N)cc21
active: [7] -0.404 | 25 µM, library screen: screen2, EWS-FLI1 expression: high (no doxycycline) -4.23 | 25 µM, library screen: screen2, EWS-FLI1 expression: low (doxycycline-induced shRNA knockdown) -2.18
inactive: 0.025 µM, library screen: screen2, EWS-FLI1 expression: high (no doxycycline) 0.0847 | 0.025 µM, library screen: screen2, EWS-FLI1 expression: low (doxycycline-induced shRNA knockdown) 0.099 | [1] 0.0872 | [2] 0.141 | [5] 0.0533 | [6] 0.0413 | [3] 0.0728 | [4] 0.101 | [8] -0.0252

CCCCN1CCC(COC(=O)c2cc(Cl)c(N)c3c2OCCO3)CC1
active: [5] -0.151
inactive: [6] -0.0248 | [7] 0.148 | [8] 0.108

CC[C@H](/C=C/[C@@H](C)[C@H]1CC[C@H]2[C@@H]3CCC4=CC(=O)CC[C@]4(C)[C@H]3CC[C@]12C)C(C)C
inactive: [1] 0.0678 | [2] 0.0569 | [3] 0.0668 | [4] -0.0817

COC(=O)[C@H]1[C@H]2C[C@H]3c4[nH]c5cc(OC)ccc5c4CCN3C[C@H]2C[C@@H](OC(=O)c2cc(OC)c(OC)c(OC)c2)[C@@H]1OC
inactive: [1] 0.121 | [2] 0.17 | [3] 0.195 | [4] 0.313

COc1ccc2c(c1)[C@@]1(C)CCC(=O)C[C@H]1CC2
inactive: [1] 0.0614 | [2] 0.0537 | [3] 0.105 | [4] 0.0269

Clc1ccc(C(c2ccc(Cl)cc2)n2cc[n+](CC(OCc3ccc(Cl)cc3Cl)c3ccc(Cl)cc3Cl)c2)cc1 (stereo not given)
inactive: [5] 0.138 | [6] 0.0728 | [7] 0.0573 | [8] 0.0822

COc1ccccc1N1CCN(CCCCNS(=O)(=O)c2cccc3c(N(C)C)cccc23)CC1
inactive: [5] 0.171 | [6] 0.0777 | [7] 0.0423 | [8] 0.0929

NCCCCNS(=O)(=O)c1cccc2c(Cl)cccc12
active: [5] -0.151
inactive: [6] 0.0648 | [7] 0.0418 | [8] 0.0582

NCCCCCCNS(=O)(=O)c1cccc2c(Cl)cccc12
inactive: [1] 0.066 | [2] 0.0556 | [5] 0.156 | [6] 0.0625 | [3] 0.0432 | [4] 0.0443 | [7] 0.141 | [8] 0.102

O=C(Oc1cc(O)c2c(c1)O[C@H](c1cc(O)c(OC(=O)c3cc(O)c(O)c(O)c3)c3c(O)c(=O)cc(C4Oc5cc(O)cc(O)c5C[C@H]4O)cc13)[C@H](O)C2)c1cc(O)c(O)c(O)c1 (stereo not given in full)
inactive: [1] 0.0686 | [2] 0.0559 | [3] 0.0408 | [4] 0.0509

CC12CC[C@](C)(C(=O)O)CC1C1=CC(=O)[C@@H]3C4(C)CC[C@H](OC(=O)CCC(=O)O)C(C)(C)[C@@H]4CCC3(C)[C@]1(C)CC2 (stereo not given in full)
inactive: [1] 0.0741 | [2] -0.061 | [3] 0.0857 | [4] -0.0474

CC(=O)OC1CCC2(C)C(CCC3C2CCC2(C)C3CC3OC4(CCC(C)CO4)C(C)C32)C1 (stereo not given)
inactive: [1] 0.0872 | [2] 0.0698 | [3] 0.151 | [4] 0.0624

CC(=O)OC1CCC2(C)C(CCC3C2CC(=O)C2(C)C3CC3OC4(CCC(C)CO4)C(C)C32)C1 (stereo not given)
inactive: [1] 0.0619 | [2] 0.0314 | [3] 0.0226 | [4] 0.0969

COc1ccc(/C=C/C(=O)O)cc1O
inactive: [1] 0.0659 | [2] -0.0174 | [3] 0.0725 | [4] 0.0415

C[C@]12CC[C@@H]3c4ccc(O)cc4CC[C@H]3[C@@H]1CC[C@@H]2OC(=O)CCC1CCCC1
inactive: [2] 0.00213 | [3] 0.197 | [4] 0.299
active: [1] -0.302

CCCCC(=O)O[C@H]1CC[C@H]2[C@@H]3CCc4cc(O)ccc4[C@H]3CC[C@]12C
inactive: [1] 0.0993 | [2] -0.0254 | [3] 0.16 | [4] 0.0807

CCC(=O)O[C@H]1CC[C@H]2[C@@H]3CCc4cc(O)ccc4[C@H]3CC[C@]12C
inactive: [1] 0.0933 | [2] 0.137 | [3] 0.162 | [4] 0.0928

CS(=O)(=O)Nc1ccc([N+](=O)[O-])cc1Oc1ccccc1
inactive: [1] 0.147 | [2] 0.0914 | [5] 0.0788 | [6] -0.000657 | [3] 0.123 | [4] 0.11 | [7] 0.101 | [8] 0.0459

O=[N+]([O-])c1ccc(Oc2ccc(Br)cc2)c(C(O)[P+](=O)O)c1 (stereo not given)
inactive: 0.025 µM, library screen: screen1, EWS-FLI1 expression: high (no doxycycline) 0.0442 | 0.025 µM, library screen: screen1, EWS-FLI1 expression: low (doxycycline-induced shRNA knockdown) 0.0701 | [1] 0.235 | [2] 0.0171 | [4] -0.0253 | 25 µM, library screen: screen1, EWS-FLI1 expression: low (doxycycline-induced shRNA knockdown) -0.0834
active: [3] -0.289 | 25 µM, library screen: screen1, EWS-FLI1 expression: high (no doxycycline) -0.404
